# Assay outcomes deposited in PubChem by National Center for Advancing Translational Sciences (NCATS).
# Sampled rows, rich in hits. Any-hit rate of the full collection: about 9.2%.
# NPC1 promoter act: NPC1 promoter activation; actives 2.4% (n = 320,000); Huh7 NPC1 promoter luciferase reporter, 24 h; Potency, µM (doses to about 9.22 µM), for inactives: at the top dose activation, hits mostly activators; further: % of control where 0% means no effect; nearly all actives have a fitted effect of over 60% in size
#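 Cells: Huh7 expressing luciferase under the NPC1 promoter, 1500/well. Seeded 2 h, compound added, incubated 24 h at 37 °C. Luciferase reagent, 10 min ambient, then luminescence.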
# Rab9 promoter act: activators of Rab9 promoter; Huh7 Rab9 promoter-luciferase reporter, luminescence, 24 h; Potency, µM (doses to about 9.22 µM), without a hit: at the highest dose activation, negative = inhibition, actives largely listed as activators; actives 2.8% (n = 320,000); further: % of control where 0% means no effect; nearly all actives have a fitted effect of over 60% in size
#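 Luminescence read-out: Huh7 cells stably expressing Rab9-luciferase, treated 24 h with compound at 37 °C, then lysed with luciferase reagent for 10 min at ambient before reading.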
# ELG1 genotox: inducers of genotoxicity in HEK293T ELG1-luciferase cells | HEK293T ELG1-luciferase reporter, luminescence, 16 h | Potency, µM (highest dose often 46 µM), for the others: top-dose activity change, positive = activation, most hits filed as activators | actives 1.3% (n = 330,000); further: % of control where 0% means no effect; nearly all actives have a fitted effect of over 60% in size
#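 Genotoxic stress is detected as increased luminescence from luciferase-tagged ELG1 in HEK293T cells, measured with ONE-Glo after a 16 hr treatment at 37 °C.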
# ELG1 DNA repair: ELG1-dependent DNA repair inhibition. HEK293T ELG1-luciferase reporter, luminescence, 16 h; DNA damage induced by 5-fluorouridine. Potency, µM (highest dose often 46.1 µM), for the others: top-dose activity change, negative = inhibition, hits mostly inhibitors. actives 2.3% (n = 330,000); further: on the % scale 0 is the no-effect control and ±100 the full control effect; nearly all actives have a fitted effect of over 55% in size
#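 Step one: seed 2,000 cells per well. Step two: pin-transfer compound or DMSO alongside 5-fluorouridine. Step three: incubate 16 hr, 37 °C, 5% CO2. Step four: add ONE-Glo, wait 30 min, read luminescence.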
# FLuc counter: firefly luciferase modulation, counter-screen for miR-21 project; actives 6.9% (n = 360,000); P08659; Potency, µM (top dose mostly 57.5 µM), inactives show at the highest dose activity change, negative = inhibition, usual class: inhibitors; purified FLuc, Km substrates, luminescence inhibition;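 further: plate controls were vehicle for no effect and reference inhibitor for full effect; nearly all actives have a fitted effect of over 55% in size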
# Target sequence (P08659 whole entry, looked up): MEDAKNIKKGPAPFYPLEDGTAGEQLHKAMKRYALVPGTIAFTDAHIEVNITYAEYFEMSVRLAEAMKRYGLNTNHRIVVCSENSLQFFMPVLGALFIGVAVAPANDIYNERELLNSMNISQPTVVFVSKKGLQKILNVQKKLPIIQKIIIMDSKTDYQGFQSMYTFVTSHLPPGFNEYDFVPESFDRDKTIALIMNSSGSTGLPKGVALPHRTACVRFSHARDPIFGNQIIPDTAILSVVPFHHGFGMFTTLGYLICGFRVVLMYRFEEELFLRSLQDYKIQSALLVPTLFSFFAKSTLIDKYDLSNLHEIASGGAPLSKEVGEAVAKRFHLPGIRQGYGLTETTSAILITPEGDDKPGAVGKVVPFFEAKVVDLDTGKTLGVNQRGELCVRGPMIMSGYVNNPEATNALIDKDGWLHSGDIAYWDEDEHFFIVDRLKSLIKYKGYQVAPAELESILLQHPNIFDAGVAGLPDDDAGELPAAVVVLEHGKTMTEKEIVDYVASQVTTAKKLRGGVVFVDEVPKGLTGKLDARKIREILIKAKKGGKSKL
#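 Purified P. pyralis luciferase (10nM final) with 10uM D-luciferin and 10uM ATP (Km levels) in 50mM Tris acetate pH 7.5, 10mM Mg acetate, 0.01% Tween-20, 0.05% BSA; qHTS 6-point titration, ~60 µM downward; luminescence read.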
# SMN2 splice up: enhancers of SMN2 splice variant expression; actives 2.8% (n = 210,000); HEK293 SMN2-luciferase splicing reporter, luminescence, 30-36 h; Potency, µM (top dose mostly 46.1 µM), inactives show at the highest dose activity change, positive = activation, actives largely listed as activators; AID 1458; further: % of control where 0% means no effect; nearly all actives have a fitted effect of over 55% in size
#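 HEK293 cells carry an SMN2 […]–luciferase reporter in which exon 7 inclusion puts luciferase in frame. Cells were plated 10-12 h before compound addition, then incubated 30-36 h at 37C. ONE-Glo luminescence was read; sodium butyrate at 4.5 mM final served as control.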
# The depositor's hits bear a star; ? = inconclusive; . = no result shown; [ ] = dose if it differs, or a comment. The call rests on the fitted dose curve; in most records, active means well fitted curve in the direction sought with a large enough effect; inconclusive means small, poorly fitted or top-dose-only effect, or another doubt; inactive means no such curve, though single readings can be large; an effect the other way counts as inactive or inconclusive. Potency means the concentration at half of the fitted maximal effect.
SMILES,NPC1 promoter act,Rab9 promoter act,ELG1 genotox,ELG1 DNA repair,FLuc counter,SMN2 splice up
CCCOc1ccccc1/C=C(\C#N)C(=O)Nc1cccc(C)n1,-3%,-1%,5%,1%,11µM*,.
Cc1cccc(NC(=O)c2ccc(OC3CSC3)cc2)c1,2.5µM*,4µM*,10µM*,?,1.9µM*,18µM*
CCn1cc(Br)c(C(=O)Nc2cccc(Cl)c2)n1,4µM*,2µM*,?,?,?,11µM*
CN(C)c1ccc(-c2nnc(-c3ccc(S(=O)(=O)C(F)F)cc3)o2)cc1,?,27%,-5%,-13%,-1%,5%
CCSc1ncccc1-c1nc2ccccc2[nH]1,?,29%,?,?,?,?
CCOc1ccc(OCc2ccc(C(=O)N(CC)CC)cc2)cc1,?,?,6%,?,15µM*,24%
Cc1ccc2c(C)c(C(=O)Nc3ccc(S(=O)(=O)Nc4onc(C)c4C)cc3)oc2c1,-5%,-3%,0%,2%,-17%,.
CCCCNc1c(-c2cccc(-c3cc(C(C)=O)cs3)c2)nc2cc(C)ccn12,13%,5%,-11%,?,6µM*,.
S=C(Nc1ccc(Cl)cc1)c1nc2ccccc2[nH]1,3.2µM*,1.8µM*,10%,?,3.8µM*,14µM*
O=C(N/N=C\c1ccc(Cl)s1)c1cccs1,25%,?,-2%,?,17µM*,2%
CC(C)(C)c1cc[n+](C2=C([O-])c3ccccc3C(=O)/C2=N\S(=O)(=O)c2cccs2)cc1,-22%,-48%,-11%,2.9µM*,?,.
C=CCn1cc(/C=C/c2cc[n+](C)cc2)c2ccccc21,-44%,-48%,-13%,?,-1%,.
C=CCOc1ccc(C[C@H](N)C(=O)NC[C@H]2O[C@@H](n3cnc4c(N)ncnc43)[C@H](O)[C@@H]2O)cc1,.,.,9%,11%,.,.
Cc1c(NC(=O)c2cc3c(s2)-c2ccccc2OC3)cccc1[N+](=O)[O-],0%,-9%,-10%,23µM*,-6%,.
COc1ccccc1C(=O)NC(=S)Nc1ccc(N2CCN(C(=O)c3ccco3)CC2)cc1,-9%,-19%,-11%,13µM*,-6%,.
Cc1ccc(-c2cc(=O)c3cc(C)ccc3[nH]2)cc1,?,?,?,?,0.67µM*,2.2µM*
COc1ccc(O[C@H]2C=C[C@@H](c3ccccc3)O[C@@H]2COC(=O)CC/C(C)=N/O[C@H](C)c2cn([C@@H]3COC[C@H]3O)nn2)cc1,-8%,0%,-7%,26µM*,0%,-34%
Cc1ccc(C(=O)O/N=C(\N)c2ccccn2)c(C)c1,0.032µM*,?,-17%,?,0.021µM*,.
COc1ccc(C(=O)O/N=C(\N)c2ccccn2)cc1,0.11µM*,0.4µM*,?,?,0.095µM*,.
O=C(CCS(=O)(=O)c1nc(-c2ccc3c(c2)OCO3)cc(C(F)(F)F)n1)Nc1ccc(F)c(Cl)c1,.,.,.,.,-10%,-15%
c1ccc(CNc2ncnc3c2ncn3C2CCCCO2)cc1 (stereo not given),?,?,?,?,27µM*,?
Cc1ccc(C(=O)n2c(=S)nc3ccccn32)cc1,0.79µM*,0.63µM*,?,?,0.12µM*,2µM*
COc1ccc(-c2cn[nH]c2-c2ccc(O)cc2O)cc1OC,-1%,0%,-1%,-12%,1%,.
COc1cc(OC)cc(C(=O)N[C@H](C(=O)OCC(=O)c2c[nH]c3ccccc23)C(C)C)c1,.,.,-3%,21µM*,.,.
COc1ccc(CCC(=O)Nc2nc(C)c(C(=O)N(C)C)s2)cc1,0%,-4%,2%,0%,7%,.
SMILES,NPC1 promoter act,Rab9 promoter act,ELG1 genotox,ELG1 DNA repair,FLuc counter,SMN2 splice up
N#C/C(=N/Nc1ccccc1F)C(=N)N1CCOCC1,23%,23%,5%,?,-20%,5%
O=C(O)c1cc2cc(OCc3ccccc3)ccc2[nH]1,5%,10%,12%,-2%,19µM*,-2%
CN=c1scc(-c2ccccc2Br)n1/N=C/c1ccc[nH]1,?,?,0.46µM*,?,1.1µM*,.
Clc1ccc(OCc2cc(-c3ccccc3)no2)c(Cl)c1,0.5µM*,0.63µM*,?,?,0.38µM*,0.5µM*
COc1cc(/C=N/N(C)c2ccccc2)cc(Cl)c1O,24%,6%,12%,19%,13µM*,3%
COc1ccc(OC)c(NC(=O)CN(c2ccccc2OC)S(=O)(=O)c2ccc(C)cc2)c1,.,.,.,.,4%,-23%
Cc1ccccc1-c1noc(-c2ccccc2C(=O)NCC2CCCO2)n1 (stereo not given),1%,-1%,-8%,0%,15µM*,.
COc1ccc(C2(O)CCN(CCCCOc3ccccc3)CC2)cc1,1%,2%,9%,-12%,6%,.
Cn1ncc(Br)c1N1C(=O)CCC1=O,1%,-2%,0%,16%,1%,.
Cn1cc(S(=O)(=O)N2CCCCCC2)cc1C(=O)Nc1ccccc1F,.,.,.,.,5%,.
CCSC1(SCC)N=C(N)C2(C#N)C(c3ccccc3)NC3=C(CCC3)C12C#N (stereo not given),6%,8%,-3%,16%,-1%,20%
CC(C)(C)c1ccc(C(=O)NCc2cccnc2)cc1,22%,-18%,?,?,?,6%
O=C(c1cc(-c2cccc(Cl)c2)on1)N1CCN(c2ccccc2)CC1,1%,-2%,5%,15%,?,4%
CC(C)c1ccc(NC(=O)Nc2csc3c2CCCC3)cc1,.,.,.,.,4.8µM*,-30%
O=C(NCCc1ccc(F)cc1)c1ccc([N+](=O)[O-])cc1,2.5µM*,3.2µM*,?,?,15µM*,11µM*
COc1ccccc1NS(=O)(=O)c1ccc(O)c(C(=O)OCC(=O)N2c3ccccc3CC2C)c1 (stereo not given),-7%,10%,4%,-5%,-19%,0%
CCN(CC)c1ccc(/C=C2/SC(=O)N(C(C)C)C2=O)o1,26%,24%,-13%,?,21µM*,21%
Cc1nc(NCc2ccco2)c2c3c(sc2n1)CCC3,-14%,14%,1%,-28%,2%,22µM*
COc1ccc(N2CC(C(=O)Nc3nnc(SCC(=O)N4CCOCC4)s3)CC2=O)cc1 (stereo not given),1%,2%,6%,2%,-2%,.
